Measurements reported in PubChem BioAssay AID492947 (National Center for Advancing Translational Sciences (NCATS), 2010).
In all, about 330,000 compounds went through this assay and about 80 (0.02%) were called active. This is one part of a sample in which actives are shown more often than they occur. Calls come from the whole dose curve; as a rule, active = well fitted activation curve with a large enough effect; inconclusive = small, poorly fitted or top-dose-only effect; inactive = flat fitted curve, though single readings scatter.

The compounds below were run against Beta-2 adrenergic receptor (Homo sapiens) (UniProt P07550) (assay: qHTS assay of beta-arrestin-biased ligands of beta2-adrenergic receptor). Conditions: beta-arrestin recruitment to beta2AR, cell-based reporter; series mostly up to 46.1 µM; activation: at the top concentration.
Description: NIH Molecular Libraries Probe Production Network [MLPCN]
NIH Chemical Genomics Center [NCGC]
PI: Bryan Roth and Bob Lefkowitz
The concept of biased agonism is an emerging concept of molecular pharmacology which proposes that seven transmembrane receptors (7TMRs) or G protein-coupled receptors (GPCRs), exist in multiple signaling conformations and complexes and that ligands (either agonists or antagonists) can induce signaling biased responses for distinct signal transduction cascades.
Furthermore, accumulating evidence over the last decade has drawn attention to a novel function of beta-arrestins as signal transducers that scaffold various signaling molecules upon activation of 7TMRs. […] This beta-arrestin-biased signaling presumably leads to distinct physiological outcomes from those by G protein activation.
Additionally, the active receptor conformations which […] on this beta-arrestin signaling are likely different from those activating G protein signaling
The goal of this screening project will be to discover and optimize novel beta-arrestin-biased ligands for beta2-AR signaling. A luminescent cell-based assay for beta2-AR-mediated agonism, known as the Tango assay, has been validated in which ligand binding of a recombinant beta2-AR and subsequent recruitment of a recombinant beta-arrestin lead to the release of the transcriptional activator tTA, which upregulates transcription of a tTA-responsive luciferase gene. […] Compounds were screened as a concentration-titration series that ranged from 46 microM to 0.6 nM.
NCGC Assay Protocol Summary:
Tango cells were dispensed into white, solid, tissue-culture-treated 1536-well plates at 1500 cells/well in DMEM, containing 1% fetal bovine serum (FBS). Then, 23 nL of compounds or DMSO were delivered to each well using a pin tool. Plates were incubated at 37 degrees C, 5% CO2 for 18 hr. Then 2.5 uL luminescent substrate mix (in-house prepared: 150 mM Tris-Cl, pH 7.6, 3 mM MgCl2, 1% Triton X-100, 5 mM DTT, 0.5 mM CoA, 0.15 mM ATP, 0.44 mM D-luciferin, final concentrations) was added to each well. Plates were then incubated for 15 minutes at room temperature, and subsequently measured on a ViewLux plate reader for luminescent signal using a clear filter with a 10 second exposure and 2x binning. The %Activity was determined from the corrected luminescence values.
Concentration-response curves were fitted to the signals arising from the resulting luminescence. The concentration-effect curves were then classified based on curve quality (r2), response magnitude and degree of measured activity, and compounds were subsequently categorized based on their curve class.
Keywords: biased agonism, beta2-AR, beta-arrestin, GPCR, 7TMR, Tango, luminescence, MLSMR, MLPCN, NIH Roadmap, qHTS, NCGC
Note: nearly all actives have a fitted effect of over 65% in size.
Potency is the fitted concentration of half-maximal effect.
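Throughout, for activation: 0% = DMSO controls and full agonism = EC100 isoproterenol or metaproterenol.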

Beta-2 adrenergic receptor (Homo sapiens), sequence (P07550 whole entry, looked up): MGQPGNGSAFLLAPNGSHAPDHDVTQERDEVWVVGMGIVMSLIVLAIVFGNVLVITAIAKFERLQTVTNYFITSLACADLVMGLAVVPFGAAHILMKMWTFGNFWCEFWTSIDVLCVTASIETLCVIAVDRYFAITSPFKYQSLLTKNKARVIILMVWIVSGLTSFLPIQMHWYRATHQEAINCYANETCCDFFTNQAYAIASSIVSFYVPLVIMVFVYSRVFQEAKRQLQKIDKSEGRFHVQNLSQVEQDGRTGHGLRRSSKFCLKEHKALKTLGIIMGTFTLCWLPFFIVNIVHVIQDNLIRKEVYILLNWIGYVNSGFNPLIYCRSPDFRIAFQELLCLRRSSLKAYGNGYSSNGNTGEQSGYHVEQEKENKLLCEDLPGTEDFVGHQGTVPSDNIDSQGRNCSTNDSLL

Row | SMILES | activation | Potency
1 | O=C(COc1ccccc1Cl)Nc1ccc(C(=O)c2ccc(C(=O)O)cc2)cc1 | -0.148% (inactive) | –
2 | COc1cc(C)c(C(C)C)cc1S(=O)(=O)n1ccnc1 | 0.444% (inactive) | –
3 | CSc1nnc(C2CCCN(CC(=O)Nc3ccccc3N3CCOCC3)C2)n1C(C)C (stereo unspecified) | 0.413% (inactive) | –
4 | C=CCNC(=S)N/N=C/c1ccc(C)s1 | – | 5.62 µM (active)
5 | CCSc1nc2c(c(=O)[nH]1)C(c1cccnc1)C(C(=O)OC(C)C)=C(C)N2 (stereo unspecified) | 2.44% (inactive) | –
6 | CCCn1c(C(Cc2ccccc2)NC(=O)COC)nc2ccccc21 (stereo unspecified) | 0.278% (inactive) | –
7 | C/C(=N\NC(=O)c1cc2c(s1)CCC(C)C2)c1cccnc1 (stereo unspecified) | -0.278% (inactive) | –
8 | COC(=O)c1cccc(NC(=O)CN2CCC(NC(=O)c3cc(OC)c(OC)c(OC)c3)CC2)c1 | -0.217% (inactive) | –
9 | Cc1nn(-c2ccccc2)c2sc(C(=O)N(Cc3ccco3)C(C)C(=O)NC(C)(C)C)cc12 (stereo unspecified) | -0.496% (inactive) | –
10 | O=C(Nc1ccccc1F)C1C2C=CC3(O2)C1C(=O)N(c1cccnc1)C3C(=O)NC1CCCCC1 (stereo unspecified) | -0.119% (inactive) | –
11 | Cc1cc(OCCOc2cccc3cccnc23)c(C)cc1Cl | 0.256% (inactive) | –
12 | CC(OC(=O)CN1C(=O)c2ccccc2C1=O)C(=O)c1ccccc1 (stereo unspecified) | -0.0877% (inactive) | –
13 | O=C(NCc1ccccc1)C1CCCN(c2nc3ccsc3c(=O)s2)C1 (stereo unspecified) | 0.0158% (inactive) | –
14 | CCn1c(CC(=O)Nc2ccc(C)cc2)nnc1SCC(=O)Nc1nc(C)cs1 | -1.04% (inactive) | –
15 | CC1(C)CC(N(Cc2ccccc2)C(=O)Cc2ccccc2)CCO1 (stereo unspecified) | 0.0559% (inactive) | –
16 | Cc1ccc(C2(C)NC(=O)N(CC(=O)N3CC(=O)Nc4ccccc43)C2=O)cc1 (stereo unspecified) | -0.447% (inactive) | –
17 | CCCOC1CCCN(C(=O)c2cc(COc3cncc(Cl)c3)on2)C1 (stereo unspecified) | 0.0549% (inactive) | –
18 | COc1ccc(S(=O)(=O)N(C)C[C@H]2Oc3ccc(NS(=O)(=O)c4cccs4)cc3CC(=O)N([C@H](C)CO)C[C@H]2C)cc1 | 0.0688% (inactive) | –
19 | CCOC(=O)C1CCN(Cc2coc3ccc(Cl)cc3c2=O)CC1 | -0.282% (inactive) | –
20 | Cn1c(SCC(=O)N2CCCC2)nnc1-c1cccs1 | 0.281% (inactive) | –
21 | Cc1nc2ccc(NC(=O)C3CCCCC3)cc2s1 | -0.228% (inactive) | –
22 | CCCOc1ccc(C2=CSC3=NCCN23)cc1Cl | 0.319% (inactive) | –
23 | COC(=O)c1ccc(-c2c(-c3ccccc3)ncc3cc(OC)c(OC)cc23)cc1 | 0.148% (inactive) | –
24 | Cc1csc2ncc(C(=O)N(Cc3ccccc3)c3ccccn3)c(=O)n12 | -0.435% (inactive) | –

Row | SMILES | activation | Potency
25 | CCc1cccc(C)c1NC(=O)COC(=O)CC1CCCC1 | -0.1% (inactive) | –
26 | CC(C)CCNC(=O)CN(C(=O)Cn1nnc(-c2ccc(F)cc2)n1)C1CCCC1 | -0.252% (inactive) | –
27 | COc1ccc(C(C)=O)cc1CN1C(=O)NC2(CCCCC2C)C1=O (stereo unspecified) | -0.794% (inactive) | –
28 | CCN1CCCC1CNC(=O)Cn1cnc2ccc(S(=O)(=O)N3CCC(C)CC3)cc2c1=O (stereo unspecified) | -0.835% (inactive) | –
29 | CC(=O)n1c(C=Nc2ccccc2)c(O)c2ccccc21 | 0.129% (inactive) | –
30 | O=C(Cn1cncn1)N/N=C/c1c2ccccc2cc2ccccc12 | 0.226% (inactive) | –
31 | COc1ccccc1OCCn1c(SCC(N)=O)nc2ccccc21 | -0.935% (inactive) | –
32 | COc1cc(C2C3=C(CCCC3=O)OC3=C2C(=O)CCC3)ccc1OCC(=O)Nc1ccccc1 | -0.63% (inactive) | –
33 | CN(c1cccc(NC(=O)c2ccc(CN3CCc4ccccc4C3)cc2)c1)S(C)(=O)=O | -0.688% (inactive) | –
34 | Cc1ccccc1-n1nc(C)c2c1N=C1C(Cl)=CC(Cl)=CN1C2c1ccc(C(=O)O)cc1 (stereo unspecified) | -0.645% (inactive) | –
35 | Cc1cccc(C)c1N1C(=O)CN(Cc2ccccc2)C1=S | -0.274% (inactive) | –
36 | Nc1ccc(Nc2cc(O)c3ncccc3c2)cc1 | -0.411% (inactive) | –
37 | C[C@H]1COC(=O)[C@H](CC(=O)OC(C)(C)C)C/C=C\C[C@@H](CC(=O)N[C@H](CO)Cc2ccccc2)C(=O)N1 | -0.195% (inactive) | –
38 | CC1CCCCC1NC(=O)c1cc(=O)[nH]c2ccccc12 (stereo unspecified) | 0.184% (inactive) | –
39 | CCOC(=O)N/N=C1\CC(C)S(=O)(=O)c2ccc(Cl)cc21 (stereo unspecified) | 0.455% (inactive) | –
40 | CCOC(=O)Cn1c(O)c(N=NC(=O)CNC(=O)Cc2ccccc2)c2ccccc21 | 0.315% (inactive) | –
41 | CCOc1ccc(C(C)=O)cc1COC(=O)c1cnc(Cl)c(Cl)c1 | 0.0917% (inactive) | –
42 | O=C(CCNC(=O)c1ccccc1Cl)NN=Cc1ccco1 | -1.11% (inactive) | –
43 | COC(=O)c1sc(SC)c(S(=O)(=O)C(C)C)c1N/N=C(\C#N)S(=O)(=O)c1ccccn1 | -0.888% (inactive) | –
44 | CCOCCCNC(=O)c1cn(CC(C)C)c(=O)c2c1c1ccccc1n2C | -0.285% (inactive) | –
45 | CCOc1cc2[nH]c(=S)n(CCCN3CCCC3=O)c(=O)c2cc1OCC | -0.317% (inactive) | –
46 | CCc1ccc2oc(=O)cc(CN3CCCCC3C)c2c1 (stereo unspecified) | 0.329% (inactive) | –
47 | CCN(C(=O)COC(=O)c1c(NC(C)=O)sc(C)c1C)C1CCS(=O)(=O)C1 (stereo unspecified) | -0.227% (inactive) | –
48 | Cc1cc(C)c(C#N)c(SCC(=O)NN2CC(=O)N(c3ccccc3F)CC2=O)n1 | -0.808% (inactive) | –

Row | SMILES | activation | Potency
49 | COc1cccc(N(CC(=O)NC2CCCC2)C(=O)CCCC(=O)Nc2ccccn2)c1 | -0.143% (inactive) | –
50 | CC1(c2ccc(Cl)cc2Cl)NC(=O)N(CC(=O)Nc2cccnc2Cl)C1=O (stereo unspecified) | 0.107% (inactive) | –
51 | CCOC(=O)C1=C(c2ccccc2)N=C2SCC(=O)N2C1c1ccc(O)c(OC)c1 (stereo unspecified) | -1.68% (inactive) | –
52 | CCCCN=C1N/C(=C\c2ccco2)C(=O)N1c1ccccc1 | 0.239% (inactive) | –
53 | O=C(COC(=O)Cc1ccc(Br)cc1)Nc1ccc(N2CCOCC2)cc1 | 0.283% (inactive) | –
54 | COc1ccc(CC(=O)NCc2nnc(SCC(=O)Nc3ncc(C)s3)n2C)cc1 | -0.188% (inactive) | –
55 | COC(=O)c1sc(NC(=O)COC(=O)C2CCC2)c(C(=O)OC)c1C | -0.283% (inactive) | –
56 | COc1ccc(S(=O)(=O)N(C)CC(=O)N2CCCC2)cc1Cl | -0.204% (inactive) | –
57 | CCOC(=O)N1CCC(N(CCOC)C(=O)Nc2ccc(C)c(C)c2)CC1 | -1.07% (inactive) | –
58 | COc1nc(N=C(N)N)nc2c(C)cccc12 | -0.842% (inactive) | –
59 | CCc1ccc(-c2nc(SCC(=O)NC3CCCC3)n[nH]2)cc1 | 0.447% (inactive) | –
60 | COc1ccccc1N1CC(C(=O)Nc2nnc(SCC(=O)NC(C)C)s2)CC1=O (stereo unspecified) | -0.293% (inactive) | –
61 | CCN(c1ccccc1)S(=O)(=O)c1ccc(C(=O)Nc2ccccc2OC)cc1 | 0.146% (inactive) | –
62 | CCOc1ccc(N(CC(=O)NCCc2ccc(F)cc2)S(=O)(=O)c2ccccc2)cc1 | -0.258% (inactive) | –
63 | Cc1ccc(NC(=O)CS(=O)CC(=O)N(c2ccccc2)C(C)C(=O)NC2CCCC2)cc1 (stereo unspecified) | -0.262% (inactive) | –
64 | CC(OC(=O)CNS(=O)(=O)/C=C/c1ccccc1)C(=O)Nc1ccc(S(=O)(=O)N2CCCC2)cc1 (stereo unspecified) | -0.924% (inactive) | –
65 | OC(COCC1COc2ccccc2O1)CN1CCN(c2ccc(F)cc2)CC1 (stereo unspecified) | -0.322% (inactive) | –
66 | COC(=O)C(C)n1cnc2c(nnn2-c2ccc(F)cc2)c1=O (stereo unspecified) | -1.45% (inactive) | –
67 | COc1ccc(OC)c(NC(=O)c2sc3nc(C)cc(C)c3c2N)c1 | 0.456% (inactive) | –
68 | CCOC(=O)N1CCN(S(=O)(=O)N2CCCC(C(=O)NCCCN3CCC(C)CC3)C2)CC1 (stereo unspecified) | 0.177% (inactive) | –
69 | CC12C(=O)N(c3ccccc3)C(=O)C1C(c1ccccc1)N1CCCN12 (stereo unspecified) | -0.468% (inactive) | –
70 | Cc1ccccc1C1=NC(C(F)(F)F)(C(F)(F)F)c2c(n(-c3ccc(F)cc3)c(=O)[nH]c2=O)N1 | 2.31% (inactive) | –
71 | NC(=O)c1ccsc1NC(=O)COC(=O)Cc1n[nH]c(=O)c2ccccc12 | -0.009% (inactive) | –
